Holding throughout (assay): NCI-60 one-dose screen, 48 h (100 = growth as untreated, 0 = no growth, -100 = all killed)
Holding throughout (conditions): 10 µM unless noted

For assay [1], the system named is SK-MEL-2 melanoma.
For assay [2], the system named is EKVX NSCLC.
Assay [3] has as its system SN12C renal.
In assay [4] the test system is UO-31 renal.
Assay [5] deals with TK-10 renal.
The subject of assay [6] is CAKI-1 renal.
Assay [7] concerns CCRF-CEM leukemia.
The subject of assay [8] is MOLT-4 leukemia.
Assay [9] has as its system SR leukemia.
The subject of assay [10] is RPMI-8226 leukemia.
In assay [11] the test system is OVCAR-8 ovarian.
For assay [12], the system named is OVCAR-5 ovarian.
The subject of assay [13] is OVCAR-4 ovarian.
Assay [14] relates to SK-OV-3 ovarian.
The test system of assay [15] is IGROV1 ovarian.
Assay [16] concerns OVCAR-3 ovarian.
The test system of assay [17] is HS 578T breast.
For assay [18], the system named is NCI/ADR-RES ovarian.
Assay [19] deals with ACHN renal.
The subject of assay [20] is A498 renal.

The panel holds about 83,000 compounds, 20% with a hit somewhere; the sample as a whole holds those more often.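 The test compound was applied at a single concentration to cells in 96-well plates for 48 hours, and percent growth was recorded.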 Values without a mark were called inactive. The source made the active and inactive calls. The calls were made as follows: active = growth percent below 10; inactive = the rest.

`COc1ccc(/C=C\c2cc(OC)c(OC)c(OC)c2)cc1OC(=O)c1cccc(Cn2cc(CCOC(=O)[C@H](N)Cc3cn(C)c4ccccc34)nn2)c1`: the growth in [1] was 51.1%; in [2], 47.2%; in assay [3] it was 38.5%; in assay [4], 42.5%; in assay [5] it was 79.6%; in assay [6], 34.4%. The growth is 10.2% in [7]; 6.32% (active) in assay [8]; -0.0904% (active) in assay [9]; 25.9% in [10]; 23% in [11]; 41% in assay [12]. The growth in assay [13] was 20.9%; in assay [14] it was 34.7%; in assay [15], 16.2%; in assay [16], 1.65% (active); in [17], 26.9%; in [18] it was 6.28% (active).

On to `COc1ccc(C(=S)N2CCN(c3cccc(Cl)c3)CC2)cc1`, for which the growth in assay [1] was 80.4%; in assay [2], 93.2%; in [3], 103%; in [4], 83.2%; in [5], 94%; in assay [19], 109%. For the same compound, the growth is 106% in [20]; 108% in [8]; 90.6% in assay [9]; 100% in assay [11]; 98.5% in assay [12]; 99.1% in [13]. The growth in [14] was 107%; in assay [15], 104%; in [16], 112%; in [17] it was 118%; in assay [18], 104%.

Turning to `N#CCCN=Nc1c(O)[nH]c2ccc(F)cc12`, the growth in assay [1] was 101%; in [2], 90.9%; in assay [3] it was 101%; in assay [4] it was 80.6%; in assay [5], 108%; in [6] it was 84.8%. Moreover, the growth in assay [20] was 75.8%; in [7] it was 107%; in assay [8], 103%; in assay [10] it was 109%; in [11], 107%; in [12], 97.7%. Further, the growth in assay [13] is 90.4%; in [14], 100%; in assay [15], 101%; in assay [16], 103%; in assay [17] it was 97.9%.

On to `CC(C)C1=C[C@@]23CC[C@@H]4[C@](C)(CCC[C@@]4(C)C(=O)N4CCCNCC4)[C@H]2C[C@@H]1[C@H]1C(=O)CCC(=O)[C@H]13`, for which the growth in assay [1] is 103%; in assay [2] it was 95.2%; in [3], 102%; in [4] it was 79.2%; in [5], 104%; in [6], 81.1%. The growth was 97% in [20]; 101% in assay [7]; 100% in assay [10]; 96.6% in [11]; 97.9% in assay [12]; 98.8% in [13]. The growth in assay [14] was 107%; in assay [15] it was 99.2%; in assay [16], 115%; in [17], 106%; in assay [18] it was 94.9%.

As for `COc1cc(-c2ccc3c(c2)NC(=O)/C3=C\c2ccc[nH]2)ccc1O`, the growth is 31.4% in assay [1]; 35.6% in [2]; 27.5% in assay [3]; 14.5% in assay [4]; 35.7% in assay [5]; 11.2% in assay [6]. In addition, the growth in assay [20] was 64%; in [7], 12.3%; in [8], 10.3%; in assay [9] it was 8.9% (active); in assay [10] it was 6.57% (active); in assay [11], 18.5%. For the same compound, the growth was 48.2% in assay [12]; 52.4% in assay [13]; 30.7% in assay [14]; 26.3% in [15]; 9.59% (active) in assay [16]; 53.9% in assay [17]. Also, in [18], the growth was 12.7%.

Regarding `O=C1/C(=C/c2ccccc2)SC(=S)N1CCc1ccc(O)cc1`, the growth in assay [1] is 101%; in assay [2], 91.9%; in assay [3], 91.3%; in [4], 65%; in [5] it was 99.9%; in assay [6], 73.3%. Moreover, the growth was 92.1% in assay [20]; 74.2% in [7]; 88.6% in assay [8]; 93.7% in assay [9]; 95.5% in assay [10]; 96.3% in assay [11]. In addition, the growth was 103% in assay [12]; 76.4% in assay [13]; 85% in assay [14]; 82.3% in [15]; 97.4% in assay [16]; 76.9% in assay [17]. Also, the growth in assay [18] is 99.3%.

In the case of `CC[N+](CC)=c1sc2c(s1)C(c1ccc(Cl)cc1)Oc1ccc(Cl)cc1-2` (stereo unspecified), the growth in assay [1] is -31.3% (active); in assay [2], 16.4%; in [3] it was 5.19% (active); in [4], 70.5%; in assay [5], 44%; in [20], 28.6%. Besides, the growth in assay [7] was -17% (active); in [8] it was -10.1% (active); in [9] it was 14.8%; in assay [10], -31.4% (active); in assay [11], 10.7%; in assay [12], 15.1%. Further, the growth is 9.29% (active) in assay [13]; -6.15% (active) in assay [14]; 9.22% (active) in assay [15]; 1.97% (active) in assay [16]; 18.3% in [17]; 88.9% in assay [18].

As for `Cc1[nH]c(-c2ccc3cc[nH]c3c2)c2c1C(=O)CCCC2`, the growth in assay [1] was 71%; in assay [2] it was 47.8%; in [3] it was 50.8%; in assay [4], 22.2%; in assay [5], 32.7%; in assay [6], 11.9%. The growth was 44.4% in assay [20]; 64.7% in assay [7]; 68.6% in assay [8]; 50.9% in [9]; 21.9% in assay [10]; 46.4% in assay [11]. Moreover, the growth in assay [12] is 78.2%; in [13], 48.5%; in [14], 25.5%; in assay [15], 36.9%; in [16] it was 51%; in [17] it was 21.9%. Further, in assay [18], the growth is 40.7%.

For the compound `CSc1nc(Nc2cccc(NC(=O)CCl)c2)c(C#N)c(-c2cccc([N+](=O)[O-])c2)n1`, the growth in assay [1] was 57.5%; in assay [2] it was 74.1%; in assay [3] it was 34%; in assay [4] it was 67.2%; in assay [5] it was 137%; in assay [6] it was 52.2%. In addition, the growth in [20] was 96.6%; in assay [7], -14.4% (active); in [8], 1.11% (active); in assay [10], -14.1% (active); in assay [11], 37%; in assay [12], 78.7%. Moreover, the growth in assay [13] was 28.7%; in assay [14], 95.5%; in assay [15], 0.383% (active); in assay [16] it was 6.67% (active); in assay [17], 52%; in [18], 56.7%.

`Cn1cc(C(=O)c2nc(-c3c[nH]c4ccc(Br)cc34)no2)c2cc(F)ccc21`: the growth in assay [1] was 97.5%; in assay [2], 73.2%; in [3] it was 92.8%; in assay [4], 68.8%; in assay [5], 115%; in [6], 80.1%. Further, the growth was 107% in assay [20]; 100% in assay [7]; 94.8% in [8]; 101% in [9]; 99.5% in assay [10]; 94.6% in assay [11]. The growth in [12] is 99.3%; in assay [13], 93.1%; in [14], 87.9%; in assay [15], 61.3%; in assay [16], 97.2%; in assay [17], 85%. Besides, the growth in [18] is 94.1%.

`COc1cccc(NC(=O)c2sc3nc(C)c(C(C)=O)cc3c2N)c1`: the growth is 24.5% in assay [1]; 56.4% in [2]; 55.9% in assay [3]; 75.2% in [4]; 55.7% in [5]; 63.3% in [19]. The growth in assay [20] was 17.2%; in assay [7], 51.6%; in [9], 19%; in assay [10], 52.2%; in assay [11], 63.5%; in [12], 112%. The growth was 63.7% in assay [13]; 25.2% in [14]; 59.7% in assay [15]; 17.8% in assay [16]; 43.3% in assay [17]; 34.1% in assay [18].

For `Cc1ccc(O)c(N2C(=NCc3ccco3)NS(=O)(=O)c3cnccc32)c1`, the growth in [1] is 106%; in assay [2], 101%; in [3], 101%; in [4], 91.2%; in assay [5], 124%; in assay [6] it was 68.4%. Further, the growth in [20] is 109%; in assay [7], 61.2%; in assay [8], 87.9%; in assay [9] it was 71.3%; in assay [10], 65.7%; in assay [11] it was 64.5%. The growth was 92.4% in assay [12]; 107% in assay [13]; 117% in assay [14]; 94.2% in assay [15]; 96.9% in [16]; 113% in [17]. For the same compound, the growth in assay [18] was 95.2%.

For `CN1CCN(Cc2ccc(NC(=O)c3cncc(C#Cc4cncn5ccnc45)c3)cc2C(F)(F)F)CC1`, the growth was 24.2% in [1]; 86.6% in [2]; 31.3% in assay [3]; 44% in assay [4]; 94.2% in assay [5]; 89.2% in assay [6]. For the same compound, the growth in [7] was 36%; in [8], 82.9%; in assay [9], 40.8%; in assay [10] it was 54.9%; in assay [11] it was 68.8%; in [12], 48.4%. Besides, the growth in [13] was 48.5%; in assay [14] it was 88.9%; in assay [15], 20.4%; in assay [16], 83.8%; in assay [17] it was 69.6%; in assay [18], 93.6%.

On to `COc1ccc2c(c1)c(-c1nonc1-c1cn(C)c3ccccc13)cn2C`, for which the growth was 41.4% in [1]; 51.7% in [2]; 47.8% in assay [3]; 35.1% in assay [4]; 59.2% in [5]; 30.1% in [6]. Besides, the growth in assay [20] is 3.63% (active); in assay [7], 25.7%; in assay [8], 30.2%; in assay [9] it was 30.1%; in assay [10], 21.2%; in assay [11] it was 35.6%. Also, the growth is 52% in [12]; 45.5% in [13]; 44.6% in [14]; 42.5% in assay [15]; 3.08% (active) in assay [16]; 16.7% in assay [17]. In addition, in assay [18], the growth is 17.1%.

On to `CC(C)(C)N1CCC1CN` (stereo unspecified), for which the growth is 72.1% in [1]; 90.1% in assay [2]; 111% in assay [3]; 91.1% in assay [4]; 106% in assay [5]; 114% in assay [19]. Also, the growth in assay [20] was 88.5%; in assay [8] it was 128%; in assay [9], 101%; in assay [11] it was 97.5%; in assay [12], 107%; in assay [13] it was 103%. The growth in assay [14] is 104%; in assay [15], 112%; in assay [16] it was 103%; in assay [17], 117%; in assay [18], 113%.

Regarding `O=C1c2cc3c(cc2-c2c1c1ccc(F)cc1c(=O)n2CCCNCCO)OCO3`, the growth in assay [1] is -46.1% (active); in assay [2] it was -14% (active); in [3], -60.4% (active); in assay [4], -72.2% (active); in assay [5], -18.9% (active); in [6] it was -7.53% (active). The growth is -95.9% (active) in assay [20]; 0.848% (active) in assay [7]; -25% (active) in assay [8]; -25.7% (active) in [9]; -12.5% (active) in assay [10]; -33% (active) in assay [11]. In addition, the growth in assay [12] was -59.4% (active); in assay [13], -76.9% (active); in assay [14] it was -33.7% (active); in assay [15], -5.09% (active); in assay [16] it was -28.1% (active); in assay [17] it was 3.15% (active). For the same compound, in assay [18], the growth is -13.8% (active).

Values taken from PubChem BioAssay (NCI).
